Assay outcomes as filed in PubChem.
CYP2C19 inhib: blocks human cytochrome P450 2C19; P33261; CYP2C19 Supersomes, luciferin-H EGE luminescence, 30 min; inhibition, % at 5 µM; 21% of 96,000 active; AID 778;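 active = CYP2C19 inhibition above a set limit at 5 µM in the primary screen, cut at about 50% in these data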;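 note: plate controls were negative control wells for no effect and 2.5 mM tranylcypromine positive control for full effect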
Target sequence (P33261 whole entry, looked up): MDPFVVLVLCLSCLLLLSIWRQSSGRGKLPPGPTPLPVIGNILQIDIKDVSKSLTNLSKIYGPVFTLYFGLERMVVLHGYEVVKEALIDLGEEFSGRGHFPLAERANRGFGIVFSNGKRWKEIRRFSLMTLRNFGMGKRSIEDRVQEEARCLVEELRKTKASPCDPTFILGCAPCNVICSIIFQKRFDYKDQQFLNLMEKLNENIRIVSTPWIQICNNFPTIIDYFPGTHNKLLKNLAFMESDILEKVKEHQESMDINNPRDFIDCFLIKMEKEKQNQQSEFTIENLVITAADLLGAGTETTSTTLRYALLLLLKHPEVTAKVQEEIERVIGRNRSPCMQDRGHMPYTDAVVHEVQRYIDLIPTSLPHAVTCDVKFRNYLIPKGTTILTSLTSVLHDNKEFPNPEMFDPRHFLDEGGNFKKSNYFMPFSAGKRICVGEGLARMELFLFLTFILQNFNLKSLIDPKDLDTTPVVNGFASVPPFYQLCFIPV
CYP2C19 act: increases human CYP2C19 enzyme activity; activation factor at 5 µM; 96,000 tested, under 10 active; recombinant CYP2C19, luciferin-H EGE luminescence; hits give high values; 0 = fully inhibited enzyme, 1 = untreated enzyme;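 active = activation factor of at least 2 at 5 µM in the primary screen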;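 note: 0 = wells with 2.5 mM tranylcypromine and 1 = vehicle-only wells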
CYP2C9 inh: inhibitors of human CYP2C9. P11712. CYP2C9 Supersomes, luciferin-H conversion, luminescence. inhibition, % at 5 µM. 20% of 96,000 active;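 active = blocking of liver enzyme CYP2C9 beyond about 50% at 5 µM, limit read from the data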
PostGolgi ctrl: inhibits growth of the yeast control strain; efflux-deficient yeast background strain, growth absorbance A615, 16 h; inhibition, % at 10 µM; 5% of 98,000 active; AID 738
PostGolgi yeast: growth inhibition of a yeast mutant, post-Golgi transport screen | post-Golgi transport phenotypic cell assay | inhibition, % at 10 µM | 0.9% of 98,000 active | AID 739;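 note: yeast cells grown in 1536-well plates; yeast grown about 18 h at 30C before absorbance read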
CYP2C9 activ: CYP2C9 (human) activation | P11712 | recombinant CYP2C9, luciferin-H conversion, luminescence; hits give high values; factor 1 = untreated enzyme, 0 = blocked | activation factor at 5 µM | 1.4% of 96,000 active | AID 1024;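 active = activation factor of 2 or more for CYP2C9 at a 5 µM dose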;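 note: 0 = sulfaphenazole-blocked wells and 1 = vehicle-only wells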
Numbers without * were called inactive; . = not tested or not shown. Compounds with a hit are over-represented: about 32% of the library has one in this group of screens. Cut-off read from the data, not from the text of the source, unless noted: active = inhibition above about 30%; inactive = the rest.

SMILES	CYP2C19 inhib	CYP2C19 act	CYP2C9 inh	PostGolgi ctrl	PostGolgi yeast	CYP2C9 activ
COc1ccc(Cl)cc1Nc1nc(-c2sc(NC(=O)CC(C)C)nc2C)cs1	32	0.7	52*	-1	-2	0.5
O=C(CSc1nnc(-c2ccco2)n1Cc1ccccc1)c1ccc(F)cc1	96*	0	92*	32*	-4	0.1
N#Cc1nc(COc2cccc(Cl)c2)oc1NCc1ccco1	50*	0.5	85*	33*	25	0.2
COC(=O)c1ccccc1NC(=S)NC(NC(=O)COc1ccccc1)C(Cl)(Cl)Cl (stereo unspecified)	0	1	10	1	4	0.9
CCCCN(N=Nc1nonc1OC)c1nonc1OC	85*	0.1	73*	5	7	0.3
O=C(Cc1cccs1)N1CCC(c2nc3c(nnn3Cc3ccccc3)c(=O)[nH]2)CC1	48	0.5	97*	16	6	0
O=S(=O)(Cc1ccccc1Cl)N1CCN(Cc2ccc3c(c2)OCO3)CC1	94*	0.1	-8	35*	89*	1.1
CCOC(=O)c1c(-c2ccccc2)nc2ccc(C)cn12	7	0.9	27	31*	-36	0.7
O=C(CSc1nc2ccccc2[nH]1)N1CCN(S(=O)(=O)c2ccc(Cl)cc2)CC1	8	0.9	18	-3	-6	0.8
O=C(NCCc1ccc(Cl)cc1)C1CCN(C(=O)c2sccc2-n2cccc2)CC1	44	0.6	52*	4	2	0.5
C[N+]1(CCCCCCC(=O)/C=N/O)CCCCCC1	7	0.9	4	-7	16	1
O=C(CSc1nc(-c2ccco2)cc(C(F)(F)F)n1)Nc1cccnc1	26	0.7	53*	1	-10	0.5
O=C(CN1C2CCCC1CC(NC(=O)c1ccco1)C2)Nc1ccccc1 (stereo unspecified)	87*	0.1	95*	4	1	0.1
CCCSc1nnc(-c2cccc(S(=O)(=O)N(C)C)c2)n1-c1cc(OC)ccc1OC	77*	0.2	86*	1	-7	0.1
CC1(C)CC2CC(C)(CN2C(=O)c2cc(-c3ccccc3O)on2)C1 (stereo unspecified)	54*	0.5	73*	78*	11	0.3
COc1cc(C(=O)OCC(=O)c2c[nH]c3ccccc23)ccc1OCC(=O)N1CCOCC1	51*	0.5	78*	5	-9	0.2
COc1ccc(CNC(=O)c2cc3c(=O)n4ccccc4nc3n(Cc3cccnc3)c2=N)cc1	4	1	5	-1	3	1
S=C(Nc1ccc2snnc2c1)N1CCN(c2ccccn2)CC1	26	0.7	18	5	2	0.8
CCOC(=O)N1CCC(c2nc(C)sc2C(=O)O)CC1	-12	1.1	5	-6	-10	0.9
O=C(NNC(=O)c1ccccc1Br)c1cccc(Cl)c1	8	0.9	-206	1	1	3.1*
COc1ccc(S(=O)(=O)N2CCN(S(=O)(=O)c3ccc4c(c3)OCCO4)CC2)cc1C	99*	0	87*	10	-1	0.1
COc1ccc(NC(=O)C2CCN(c3nnnn3-c3ccccc3)CC2)cc1	8	0.9	20	-4	-4	0.8
COc1ccc(C(=O)Nn2c(SCC(=O)N3CCC(C)CC3)nc3ccccc3c2=O)cc1	39	0.6	86*	-2	-2	0.1
O=C(CSc1nc2ccc([N+](=O)[O-])cc2[nH]1)NC1CCCCC1	64*	0.4	62*	7	6	0.4
CCOc1ccc(OCC)c(NC(=O)CNS(=O)(=O)c2cccs2)c1	30	0.7	34	1	1	0.7
Cn1c(=O)cc(SCC(=O)N2CCOCC2)c2ccc(Cl)cc21	.	.	.	-4	0	.
OC(CNCC(c1ccco1)N1CCCCC1)c1ccccc1 (stereo unspecified)	18	0.8	0	10	10	1
CCOC(=O)CSc1nnc(-c2c[nH]c3ccccc23)n1CC	76*	0.2	9	16	3	0.9
C=CCn1c(SCc2ccc(C#N)cc2)nnc1-c1ccccc1	43	0.6	-11	11	-2	1.1
